Structures are written as SMILES. Inconclusive results are not listed. Calls of active or inactive are those of the source. Rule for the calls, unless noted: active = hit-call score of the fitted dose curve at least 0.9, where 1 is the maximum; inactive = score below 0.9.

Read-out in assay [1]: Human Leukocyte Antigen - DR isotype (HLADR), HLA-DRA (gene 3122)
Kind of assay: BSK_3C_HLADR: BioMAP Diversity Plus: 3C Assay for Human Leukocyte Antigen - DR isotype (HLADR) Biomarker Activity (AID 2283019).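 For outcome: ELISA of cell-surface HLA-DR on HUVEC 24 h after dosing.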 Particulars: primary human endothelial cells (HUVEC); actives raise or lower the signal. Summed up: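 Endothelial cells from human umbilical vein are treated with test chemical; after 24 h, HLA-DR levels are measured by ELISA. Data are fitted in both directions using DMSO as the baseline.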

Read-out in assay [2]: Interleukin-8 (IL8), CXCL8 (gene 3576)
The experiment in a line: BSK_3C_IL8: BioMAP Diversity Plus: 3C Assay for Interleukin-8 (IL8) Biomarker Activity (AID 2283020). Particulars: primary human endothelial cells (HUVEC); actives raise or lower the signal. In short, it runs like this: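 Endothelial primary cells of human umbilical vein origin are dosed with chemical; after 24 h the IL-8 biomarker is measured by ELISA, and concentration–response is fitted in both directions versus DMSO.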

Read-out in assay [3]: Monokine induced gamma interferon (MIG), CXCL9 (gene 4283)
Kind of assay: BSK_3C_MIG: BioMAP Diversity Plus: 3C Assay for Monokine induced gamma interferon (MIG) Biomarker Activity (AID 2283021).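 For AC50: MIG protein level measured by immunoassay in the treated endothelial cultures.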 Conditions: primary human endothelial cells (HUVEC); actives raise or lower the signal. Summed up: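 Endothelial primary cells (human umbilical vein) are dosed with test chemical in the 3C system. MIG levels are measured by ELISA at 24 h and fitted in both directions relative to DMSO.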

In assay [4] the target is human Vitamin D Receptor (VDR), VDR (gene 7421) (UniProt P11473). The experiment in a line: ATG_VDR_TRANS: Attagene TRANS-FACTORIAL HepG2 Assay for human Vitamin D Receptor (VDR) (AID 2283022; active = hit-call score of the fitted dose curve at least 0.9, where 1 is the maximum). In short, it runs like this: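 Fluorescence of labelled reporter cDNA fragments, resolved by capillary electrophoresis, gives mRNA induction after 24 h treatment of HepG2 cells carrying transfected Gal4-fusion reporter units. Activity is fitted in the positive direction with DMSO as baseline.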
Sequence of human Vitamin D Receptor (VDR), VDR (gene 7421) (P11473 whole entry, looked up, the tested form may be a part): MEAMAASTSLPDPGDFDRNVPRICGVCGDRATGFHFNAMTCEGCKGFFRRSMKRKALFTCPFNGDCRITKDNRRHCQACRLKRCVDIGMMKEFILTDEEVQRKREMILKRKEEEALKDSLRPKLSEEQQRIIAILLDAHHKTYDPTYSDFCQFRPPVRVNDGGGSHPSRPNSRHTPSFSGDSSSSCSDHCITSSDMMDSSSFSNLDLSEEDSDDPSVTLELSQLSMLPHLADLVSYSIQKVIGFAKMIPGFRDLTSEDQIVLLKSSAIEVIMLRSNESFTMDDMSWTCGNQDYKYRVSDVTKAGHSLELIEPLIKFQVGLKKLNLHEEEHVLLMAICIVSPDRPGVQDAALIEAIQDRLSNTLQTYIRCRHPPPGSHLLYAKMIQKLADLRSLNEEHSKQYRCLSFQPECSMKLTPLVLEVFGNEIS

A short description of assay [5]: BSK_3C_SRB: Viability Assessment in the BioMAP Diversity Plus: 3C Assay (AID 2283023).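 Note: fitted both ways against DMSO so a hit may be signal rise or drop.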 Particulars: primary human endothelial cells (HUVEC). Summed up: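 Cells were dosed with chemical, cultured 24 h, fixed with 10% TCA, stained with 0.1% SRB and read at 560 nm. Human umbilical vein endothelium was used; DMSO served as negative control and baseline.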
Read-out in assay [6]: Matrix Metallopeptidase 1 (MMP1), MMP1 (gene 4312)
Kind of assay: BSK_BE3C_MMP1: BioMAP Diversity Plus: BE3C Assay for Matrix Metallopeptidase 1 (MMP1) Biomarker Activity (AID 2283024). Conditions: primary human bronchial epithelial cells; actives raise or lower the signal. Summed up:
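MMP1 signal, measured by ELISA after a 24 h chemical exposure of human primary bronchial epithelial cells, is analysed with bidirectional fitting using DMSO as negative control.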

Assay [7] is described as follows: BSK_3C_Vis: BioMAP Diversity Plus: 3C Assay for Morphology Visualization (AID 2283025).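 Note: fitted both ways so gain or loss versus DMSO counts.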 Particulars: primary human endothelial cells (HUVEC). In short, it runs like this: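 Morphology read by light microscopy serves as a background control for the multiplexed 3C assay in human umbilical vein endothelial cells, taken 24 h after dosing, with DMSO as the negative control and bidirectional curve fitting.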

Read-out in assay [8]: Pselectin, SELP (gene 6403)
Kind of assay: BSK_4H_Pselectin: BioMAP Diversity Plus: 4H Assay for Pselectin Biomarker Activity (AID 2283026). Conditions: primary human endothelial cells (HUVEC); actives raise or lower the signal. In short, it runs like this: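 Endothelial primary cells (human umbilical vein) are dosed, incubated 24 h, and assayed for surface P-selectin by ELISA; responses in either direction are fitted relative to the DMSO negative control.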

Assay [9] in a line: BSK_4H_SRB: Viability Assessment in the BioMAP Diversity Plus: 4H Assay (AID 2283027).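 For AC50: curves fitted both ways versus DMSO so AC50 may be loss or gain.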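 Note: cells exposed to compound for 24 h before staining.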 Conditions: primary human endothelial cells (HUVEC). Summed up:
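HUVEC, 24 h post-dose; 10% TCA fix, 0.1% SRB stain, A560 nm. Total protein = overt cytotoxicity, parallel to biomarker read. Bidirectional fit vs DMSO baseline.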

Assay [10] is described as follows: BSK_BE3C_SRB: Viability Assessment in the BioMAP Diversity Plus: BE3C Assay (AID 2283028).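 For AC50: fitted both ways so AC50 may mark signal gain or loss versus DMSO.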 Conditions: primary human bronchial epithelial cells. In short, it runs like this: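 Overt cytotoxicity was assessed as total protein in confluent human primary bronchial epithelial cultures 24 h after chemical addition, using 0.1% sulforhodamine B staining read at 560 nm.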

Read-out in assay [11]: Thrombomodulin, THBD (gene 7056)
The experiment in a line: BSK_3C_Thrombomodulin: BioMAP Diversity Plus: 3C Assay for Thrombomodulin Biomarker Activity (AID 2283029). Particulars: primary human endothelial cells (HUVEC); actives raise or lower the signal. In short, it runs like this:
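Endothelial cells from umbilical vein are dosed with test chemical and incubated 24 h. Thrombomodulin is then quantified by ELISA, with DMSO serving as negative control and activity baseline.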

Read-out in assay [12]: Human Leukocyte Antigen - DR isotype (HLADR), HLA-DRA (gene 3122)
The experiment in a line: BSK_BE3C_HLADR: BioMAP Diversity Plus: BE3C Assay for Human Leukocyte Antigen - DR isotype (HLADR) Biomarker Activity (AID 2283032). Conditions: primary human bronchial epithelial cells; actives raise or lower the signal. Summed up:
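Chemicals are dosed onto BE3C bronchial epithelial cultures of human origin and left 24 h. HLA-DR is then measured by ELISA, and the endpoint is fitted in both directions using DMSO as the activity baseline.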

Read-out in assay [13]: Vascular cell adhesion molecule 1 (VCAM1), VCAM1 (gene 7412)
The experiment in a line: BSK_4H_VCAM1: BioMAP Diversity Plus: 4H Assay for Vascular cell adhesion molecule 1 (VCAM1) Biomarker Activity (AID 2283033).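 For outcome: cell-surface VCAM-1 protein measured by ELISA.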 Particulars: primary human endothelial cells (HUVEC); actives raise or lower the signal. In short, it runs like this:
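Chemicals are added to primary human umbilical vein endothelial cells. After 24 h, VCAM-1 levels are measured by ELISA. Values come from bidirectional fitting referenced to DMSO.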

Read-out in assay [14]: Interferon-gamma inducible Protein 10 (IP10), CXCL10 (gene 3627)
Kind of assay: BSK_BE3C_IP10: BioMAP Diversity Plus: BE3C Assay for Interferon-gamma inducible Protein 10 (IP10) Biomarker Activity (AID 2283034). Conditions: primary human bronchial epithelial cells; actives raise or lower the signal. In short, it runs like this:
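IP-10 quantified by ELISA serves as the endpoint. Cells: primary human bronchial epithelium, read 24 h after compound addition. Activity is derived by bidirectional fitting with DMSO as negative control.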

Read-out in assay [15]: Transforming growth factor beta 1 (TGFb1), TGFB1 (gene 7040)
The experiment in a line: BSK_BE3C_TGFb1: BioMAP Diversity Plus: BE3C Assay for Transforming growth factor beta 1 (TGFb1) Biomarker Activity (AID 2283036;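 note: TGF-b1 protein level measured by ELISA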). Conditions: primary human bronchial epithelial cells; actives raise or lower the signal. In short, it runs like this:
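Bronchial epithelial primary cells are treated with test chemical, then TGF-b1 is quantified by ELISA after 24 hours. Values derive from bidirectional fitting against DMSO, with cytotoxicity checked by SRB staining in parallel cultures.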

Read-out in assay [16]: urokinase plasminogen activator (uPA), PLAU (gene 5328)
Kind of assay: BSK_BE3C_uPA: BioMAP Diversity Plus: BE3C Assay for urokinase plasminogen activator (uPA) Biomarker Activity (AID 2283038).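 Note: uPA protein level quantified by ELISA in cell cultures; uPA read one day after compound addition.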 Conditions: primary human bronchial epithelial cells; actives raise or lower the signal. Summed up: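 Measured by ELISA: uPA from human primary bronchial epithelial cells 24 h after chemical treatment. Values derive from bidirectional curve fitting with DMSO serving as negative control. Total protein by SRB staining in parallel wells flagged overt cytotoxicity.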

Read-out in assay [17]: Urokinase-type plasminogen activator receptor (uPAR), PLAUR (gene 5329)
Kind of assay: BSK_4H_uPAR: BioMAP Diversity Plus: 4H Assay for Urokinase-type plasminogen activator receptor (uPAR) Biomarker Activity (AID 2283030). Particulars: primary human endothelial cells (HUVEC); actives raise or lower the signal. In short, it runs like this: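 Chemicals are dosed onto human vascular endothelial primary cells (umbilical vein). After 24 h, uPAR is read by ELISA. Gain or loss of signal is fitted relative to DMSO.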

Read-out in assay [18]: Plasminogen activator inhibitor-1 (PAI1), SERPINE1 (gene 5054)
Kind of assay: BSK_BE3C_PAI1: BioMAP Diversity Plus: BE3C Assay for Plasminogen activator inhibitor-1 (PAI1) Biomarker Activity (AID 2283037). Conditions: primary human bronchial epithelial cells; actives raise or lower the signal. Summed up:
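Values derive from bidirectional fitting against DMSO baseline of PAI-1 levels, measured by ELISA in human bronchial epithelial cells 24 h after compound addition.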

Read-out in assay [19]: Vascular endothelial growth factor receptor 2 (Homo sapiens) (UniProt P35968)
The experiment in a line: BSK_4H_VEGFRII: BioMAP Diversity Plus: 4H Assay for Vascular endothelial growth factor receptor 2 (VEGFR2) Biomarker Activity (AID 2283031). Particulars: primary human endothelial cells (HUVEC); actives raise or lower the signal. Summed up:
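VEGFRII levels on human vascular endothelial primary cells were determined by ELISA at 24 hours post-dosing, with gain- or loss-of-signal fitted against DMSO controls.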

Read-out in assay [20]: Monokine induced gamma interferon (MIG), CXCL9 (gene 4283)
The experiment in a line: BSK_BE3C_MIG: BioMAP Diversity Plus: BE3C Assay for Monokine induced gamma interferon (MIG) Biomarker Activity (AID 2283035).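 For outcome: MIG protein measured by ELISA in BE3C cultures after 24 h of dosing.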 Particulars: primary human bronchial epithelial cells; actives raise or lower the signal. In short, it runs like this: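 Dose cells (human primary bronchial epithelial), incubate 24 h, quantify MIG by ELISA, then fit concentration–response in both directions relative to DMSO control.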

For the molecule `CCCCOC(=O)C(C)Oc1ccc(Oc2ccc(C(F)(F)F)cn2)cc1` (configuration not stated), the outcome in [1], in assay [2], in assay [3], in assay [4], in assay [5] and in [6] was inactive. Further, the outcome in [7], in assay [8], in [9], in [10], in assay [11] and in assay [12] was inactive. Also, the outcome in assay [13], in assay [14], in assay [15] and in [16] was inactive.
For the molecule `C[C@]12C[C@H](O)[C@H]3[C@@H](CCC4=CC(=O)CC[C@@]43C)[C@@H]1CC[C@@H]2C(=O)CO`, the result in [1], in [2], in assay [3], in assay [5], in [6] and in assay [7] was inactive. Besides, the result in [8], in [9], in assay [10], in assay [11], in assay [17] and in assay [12] was inactive. Moreover, the outcome in [13], in assay [15] and in [18] was inactive. Besides, the AC50 (as a rule, the midpoint of the concentration-response curve, whichever way the signal moves) in [14] was 34.8 µM (active).
`C=CCOC(Cn1ccnc1)c1ccc(Cl)cc1Cl` (configuration not stated): the half-maximal activity concentration (AC50) in assay [1] was 13.6 µM (active); in [7] it was 9.8 µM (active). The result in assay [2], in assay [3], in [4], in [5], in [6] and in assay [8] was inactive. Further, the outcome in assay [9], in [10], in [11], in [12], in assay [13] and in [14] was inactive. Also, the result in assay [15], in [18] and in [16] was inactive.
Turning to `CCCCC(CC)CN1C(=O)C2C3C=CC(C3)C2C1=O` (configuration not stated), the concentration at half-maximal activity (AC50) is 30.6 µM (active) in assay [1]; 16.9 µM (active) in assay [5]; 15.9 µM (active) in assay [6]; 17.3 µM (active) in assay [10]; 15.7 µM (active) in [12]; 18.2 µM (active) in [14]. In addition, the AC50 in assay [18] was 28.1 µM (active). For the same molecule, the outcome in [2], in [3], in [7], in assay [8], in assay [9] and in [11] was inactive. Also, the outcome in assay [19], in [13] and in assay [15] was inactive.
Regarding `CC(=O)[C@H]1CC[C@H]2[C@@H]3CCC4=CC(=O)CC[C@]4(C)[C@H]3CC[C@]12C`, the AC50 in assay [1] was 20 µM (active); in assay [2], 20 µM (active); in assay [5], 6.1 µM (active); in assay [6], 7.49 µM (active); in [7], 9.8 µM (active); in assay [8], 31.9 µM (active). For the same molecule, the result in assay [3], in assay [4], in assay [9], in assay [10], in assay [11] and in assay [12] was inactive. Besides, the result in assay [14] and in [15] was inactive.
Regarding `CCCN(CCC)c1c([N+](=O)[O-])cc(C(F)(F)F)c(N)c1[N+](=O)[O-]`, the AC50 in [1] was 18.4 µM (active); in assay [2], 32.9 µM (active); in [3], 31.7 µM (active); in assay [5], 30.6 µM (active); in assay [7] it was 16.3 µM (active); in [8], 30.3 µM (active). Moreover, the half-maximal activity concentration (AC50) was 31.5 µM (active) in assay [9]; 16.4 µM (active) in [10]; 2.15 µM (active) in [11]; 11.6 µM (active) in assay [12]; 20 µM (active) in [13]; 32.6 µM (active) in assay [14]. In addition, the half-maximal activity concentration (AC50) in assay [20] was 22.9 µM (active). Further, the result in assay [6], in assay [15] and in assay [16] was inactive.
With `S=C([S-])NCCNC(=S)[S-].[Mn+2]`, the AC50 in [1] is 29.7 µM (active); in [7] it was 39 µM (active); in assay [8], 27.8 µM (active); in assay [12], 30.5 µM (active). Moreover, the outcome in [2], in assay [3], in assay [5], in assay [6], in [9] and in assay [10] was inactive. For the same molecule, the outcome in assay [11], in assay [17], in assay [13], in assay [14], in [20] and in assay [15] was inactive. Moreover, the result in assay [18] was inactive.

These data come from PubChem BioAssay (EPA / NIEHS).
